Experimental data as given in PubChem BioAssay (Tox21).
Values joined by “and” are separate entries in the source; they are usually repeats but may differ in a detail not shown here. Equal values may be shown once. Results filed as inconclusive are left out. Entries that show only a call come without a potency. Some compounds were tested as several samples or in several runs, with calls that do not always agree. Active and inactive are the calls of the source. Unless noted, calls come from the whole dose curve; as a rule, active = well fitted curve in the direction sought with a large enough effect in the repeat runs; inconclusive = weak or mixed curves; inactive = no such curve, though single readings can be large; an effect the other way counts as inactive or inconclusive.

Tests used:
[1] = qHTS assay to identify small molecule antagonists of the estrogen related receptor (ERR) signaling pathway from Tox21 library - cell viability counter screen (AID 1224834); note: nearly all actives have a fitted effect of over 30% in size; note: potency is the fitted concentration of half-maximal effect
How it was run: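 ERR reporter cells were plated 6 h before compound addition, then exposed to test compounds in DMSO for 17.5 h at 37 C. Viability was read as CellTiter-Fluor fluorescence after a 30-minute incubation at 37 C.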

[2] = molecular target: Luciferin 4-monooxygenase (Photinus pyralis) (UniProt P08659); test: qHTS assay to identify small molecule inhibitors of firefly luciferase (AID 1224835); note: nearly all actives have a fitted effect of over 25% in size; note: potency is the fitted concentration of half-maximal effect
How it was run: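 Quantitative HTS format; KM concentrations of both substrates. Purified P. pyralis FLuc activity quantified from luminescence images.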

[3] = qHTS assay to identify small molecule antagonists of the constitutive androstane receptor (CAR) signaling pathway - cell viability counter screen (AID 1224837); note: nearly all actives have a fitted effect of over 45% in size; note: potency is the fitted concentration of half-maximal effect
How it was run: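 HepG2 cells stably expressing hCAR and a CYP2B6-2.2kb reporter were plated and pre-incubated 4 hr at 37 C/5% CO2, then given compounds at 15 concentrations plus 50 nM CITCO (final). After 23 hr, viability was read by CellTiter-Fluor fluorescence.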

[4] = qHTS assay to identify small molecule antagonists of the estrogen related receptor signaling pathway with the pleiotropic PPARgamma coactivator (PGC) from Tox21 10K library - cell viability counter screen (AID 1224840; active = well fitted cell-killing curve with a large enough effect in the repeat runs, not every such curve was filed as active; note: nearly all actives have a fitted effect of over 40% in size)
How it was run: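 PGC/ERR cells were seeded at 2,000 cells/well and left 6 hours at 37 C/5% CO2 before pin-tool addition of compounds in DMSO. After 17.5 hours at 37 C, CellTiter-Fluor was added and fluorescence read 30 minutes later.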

[5] = molecular target: Thyrotropin receptor (Homo sapiens) (UniProt P16473); test: qHTS assay to identify small molecule agonists of the thyroid stimulating hormone receptor (TSHR) signaling pathway (AID 1224843; calls by dose curve; note: nearly all actives have a fitted effect of over 45% in size; note: potency is the fitted concentration of half-maximal effect)
How it was run: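 Cell line HEK293 with TSHR; density 800/well. Exposure 30 min RT. Readout HTRF cAMP (cAMP-d2/anti-cAMP-cryptate), 1 h RT before reading.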

[6] = qHTS assay to identify small molecule agonists of the hypoxia (HIF-1) signaling pathway - cell viability counter screen (AID 1224844; calls by dose curve; note: nearly all actives have a fitted effect of over 50% in size; note: potency is the fitted concentration of half-maximal effect)
How it was run: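 HRE-bla ME-180 cells in medium with 0.5% dialyzed FBS were preincubated 5 hrs at 37C, exposed to compounds for 17 hrs, then viability was read as CellTiter-Glo luminescence after 30 min at room temperature, in the reporter wells.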

[7] = qHTS assay to identify small molecule agonists of H2AX (AID 1224845; active = well fitted activation curve with a large enough effect in the signal ratio in the repeat runs, not every such curve was filed as active; the % refers to the signal ratio; note: potency is the fitted concentration of half-maximal effect)
How it was run: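 Wild-type CHO-K1 cells plated overnight, then exposed 3 hr at 37C to compounds at 15 concentrations (0.76% DMSO). Lysed, then HTRF anti-pH2AX(S139)-cryptate/anti-H2AX-d2 detection after 24 hr at room temperature; emissions 665 and 620 nm.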

[8] = qHTS assay to identify small molecule agonists of the hypoxia (HIF-1) signaling pathway (AID 1224846; active = well fitted activation curve with a large enough effect in the signal ratio in the repeat runs, not every such curve was filed as active; the % refers to the signal ratio)
How it was run: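 HRE-bla ME-180 cells (beta-lactamase reporter under hypoxia response element) were plated at 2,000 cells/well in medium with 0.5% dialyzed FBS, rested 5 hrs, then given compounds in DMSO for 17 hrs at 37C, 5% CO2. Reporter induction was read with CCF4-AM FRET substrate.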

[9] = qHTS assay to identify small molecule agonists of H2AX - cell viability counter screen (AID 1224847; calls by dose curve; note: nearly all actives have a fitted effect of over 30% in size; note: potency is the fitted concentration of half-maximal effect)
How it was run: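 CHO-K1 wt, 1000 cells/well, o/n 37C; cpds 15 conc, 3 h 37C, 0.76% DMSO; CellTiter-Glo, 30 min RT, luminescence.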

[10] = qHTS RealTime-Glo MT Cell Viability Assay in HepG2 cells - 24 hour (AID 1224867); note: nearly all actives have a fitted effect of over 50% in size
How it was run: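 Cells + NanoLuc/prosubstrate dispensed (600 cells/well) → 5 h at 37 C/5% CO2 → compounds in DMSO transferred → 40 h incubation at 37 C, luminescence read at 0, 8, 16, 24, 32, 40 h.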

[11] = qHTS RealTime-Glo MT Cell Viability Assay in HEK293 cells - 32 hour (AID 1224868); note: nearly all actives have a fitted effect of over 50% in size; note: potency is the fitted concentration of half-maximal effect
How it was run: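 Tox21 10K qHTS, HEK293, 600 cells/well, RealTime-Glo reagent co-dispensed with cells; 5 h preincubation, compound by pintool, 37 C, luminescence at 0–40 h.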

[12] = A CellTox Green Cytotoxicity Assay to monitor cytotoxicity in HEK293 cells - 0 hour (AID 1224869); note: nearly all actives have a fitted effect of over 50% in size; note: potency is the fitted concentration of half-maximal effect
How it was run: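 HEK293 cells premixed with CellTox Green dye were seeded at 600 cells/well and left 5 h at 37 C/5% CO2 before pin transfer of 23 nL compound in DMSO. Fluorescence from dye bound to dead-cell DNA was read during 40 h treatment.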

[13] = qHTS assay to identify small molecule agonists of the constitutive androstane receptor (CAR) signaling pathway - cell viability counter screen (AID 1224836); note: nearly all actives have a fitted effect of over 45% in size
How it was run: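 Viability read-out: CellTiter-Fluor fluorescence after 23 h compound exposure at 37 C/5% CO2 in double-stable HepG2-CYP2B6-hCAR cells, with PK11195 present at 0.75 uM final; compounds tested in 15-point titration.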

[14] = molecular target: Nuclear receptor subfamily 1 group I member 3 (Homo sapiens) (UniProt Q14994); test: qHTS assay to identify small molecule antagonists of the constitutive androstane receptor (CAR) signaling pathway (AID 1224838); note: nearly all actives have a fitted effect of over 40% in size; note: potency is the fitted concentration of half-maximal effect
How it was run: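 HepG2 cells stably co-transfected with hCAR and a CYP2B6-2.2kb luciferase reporter were seeded 4 h before compound addition at 15 concentrations. Cells were stimulated with 50 nM CITCO (final) for 24 h at 37 C; luciferase luminescence was then read.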

[15] = qHTS assay to identify small molecule antagonists of the estrogen related receptor signaling pathway with the pleiotropic PPARgamma coactivator (PGC) from Tox21 10K library (AID 1224841; call rule not given here; note: potency is the fitted concentration of half-maximal effect)
How it was run: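 PGC/ERR reporter cells were seeded at 2,000 cells/well and held 6 hours at 37 C/5% CO2 before pin-tool addition of compounds in DMSO. After 18 hours at 37 C, One-Glo was added and luminescence read after 30 minutes at room temperature.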

[16] = qHTS assay to identify small molecule agonists of the estrogen related receptor signaling pathway with the pleiotropic PPARgamma coactivator (PGC) from Tox21 10K library (AID 1224842); note: nearly all actives have a fitted effect of over 15% in size; note: potency is the fitted concentration of half-maximal effect
How it was run: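 PGC/ERR reporter cells (NTP line) were seeded 2,000 per well, rested 6 h at 37 C/5% CO2, then pin-dosed with compounds in DMSO for 18 h at 37 C; luciferase read by One-Glo luminescence after 30 min at room temperature.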

[17] = qHTS assay to identify small molecule antagonists of the estrogen related receptor (ERR) signaling pathway from Tox21 library (AID 1224848); note: nearly all actives have a fitted effect of over 50% in size; note: potency is the fitted concentration of half-maximal effect
How it was run: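 Screening used an ERR reporter line supplied by NTP, exposed for 18 h at 37 C to library compounds delivered in DMSO. Signal was luciferase luminescence developed with ONE-Glo at room temperature for 30 min.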

[18] = qHTS assay to identify small molecule agonists of the estrogen related receptor (ERR) signaling pathway from Tox21 library (AID 1224849; calls by dose curve; note: potency is the fitted concentration of half-maximal effect; for all read-outs here: nearly all actives have a fitted effect of over 15% in size); conditions: ERR reporter cell line, ONE-Glo luciferase, 18 h; for activity change, positive = activation: at 92.4 µM (top of the series)
How it was run: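 ERR reporter cell line (NTP) seeded, rested 6 h at 37 C/5% CO2, then pinned with Tox21 compounds in DMSO. After 18 h at 37 C, ONE-Glo luciferase luminescence was read following 30 min at room temperature.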

[19] = molecular target: Nuclear receptor subfamily 1 group I member 3 (Homo sapiens) (UniProt Q14994); test: qHTS assay to identify small molecule agonists of the constitutive androstane receptor (CAR) signaling pathway (AID 1224839); note: nearly all actives have a fitted effect of over 15% in size; note: potency is the fitted concentration of half-maximal effect;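 for activation: HepG2 cells stably carrying human CAR and a CYP2B6 luciferase reporter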
How it was run: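 Luminescence read-out (ONE-Glo, 30 min, room temperature) from double-stable HepG2-CYP2B6-hCAR cells exposed 24 h to 15-point compound series in presence of 0.75 uM PK11195 final.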

Sequence of Thyrotropin receptor (Homo sapiens) (P16473 whole entry, looked up): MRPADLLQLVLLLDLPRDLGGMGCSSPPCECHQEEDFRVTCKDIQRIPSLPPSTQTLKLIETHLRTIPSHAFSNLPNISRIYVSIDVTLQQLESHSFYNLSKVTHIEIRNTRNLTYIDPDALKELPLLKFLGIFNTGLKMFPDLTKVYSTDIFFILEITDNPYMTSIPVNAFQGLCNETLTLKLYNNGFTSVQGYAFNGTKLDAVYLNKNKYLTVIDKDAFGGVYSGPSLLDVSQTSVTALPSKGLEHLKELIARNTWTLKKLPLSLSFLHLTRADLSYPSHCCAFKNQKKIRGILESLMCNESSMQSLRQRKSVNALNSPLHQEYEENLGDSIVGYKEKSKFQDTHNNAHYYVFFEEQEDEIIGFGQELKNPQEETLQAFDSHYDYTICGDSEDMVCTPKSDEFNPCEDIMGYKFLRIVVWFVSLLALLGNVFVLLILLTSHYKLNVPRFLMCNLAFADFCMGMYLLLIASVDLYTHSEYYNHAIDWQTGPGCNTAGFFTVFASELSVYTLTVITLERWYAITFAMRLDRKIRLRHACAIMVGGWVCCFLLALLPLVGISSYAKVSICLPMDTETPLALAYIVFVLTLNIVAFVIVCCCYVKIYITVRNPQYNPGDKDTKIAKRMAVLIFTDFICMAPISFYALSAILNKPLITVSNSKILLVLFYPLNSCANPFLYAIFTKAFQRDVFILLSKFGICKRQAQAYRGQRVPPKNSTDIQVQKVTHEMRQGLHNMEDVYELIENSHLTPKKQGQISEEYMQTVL
Sequence of Luciferin 4-monooxygenase (Photinus pyralis) (P08659 whole entry, looked up): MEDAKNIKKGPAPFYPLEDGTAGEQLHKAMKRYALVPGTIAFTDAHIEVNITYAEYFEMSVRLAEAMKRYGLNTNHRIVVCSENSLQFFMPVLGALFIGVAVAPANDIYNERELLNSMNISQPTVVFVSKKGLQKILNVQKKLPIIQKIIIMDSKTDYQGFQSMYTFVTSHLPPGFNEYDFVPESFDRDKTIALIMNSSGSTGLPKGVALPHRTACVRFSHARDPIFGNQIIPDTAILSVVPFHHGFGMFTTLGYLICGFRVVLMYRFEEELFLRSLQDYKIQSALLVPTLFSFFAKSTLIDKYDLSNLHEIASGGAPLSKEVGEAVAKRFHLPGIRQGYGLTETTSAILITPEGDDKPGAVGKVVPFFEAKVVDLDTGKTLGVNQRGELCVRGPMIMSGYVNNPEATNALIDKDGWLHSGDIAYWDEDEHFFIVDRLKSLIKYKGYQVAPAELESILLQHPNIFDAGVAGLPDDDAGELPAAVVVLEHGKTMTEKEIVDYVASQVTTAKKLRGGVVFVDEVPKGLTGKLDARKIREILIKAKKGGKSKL
Sequence of Nuclear receptor subfamily 1 group I member 3 (Homo sapiens) (Q14994 whole entry, looked up): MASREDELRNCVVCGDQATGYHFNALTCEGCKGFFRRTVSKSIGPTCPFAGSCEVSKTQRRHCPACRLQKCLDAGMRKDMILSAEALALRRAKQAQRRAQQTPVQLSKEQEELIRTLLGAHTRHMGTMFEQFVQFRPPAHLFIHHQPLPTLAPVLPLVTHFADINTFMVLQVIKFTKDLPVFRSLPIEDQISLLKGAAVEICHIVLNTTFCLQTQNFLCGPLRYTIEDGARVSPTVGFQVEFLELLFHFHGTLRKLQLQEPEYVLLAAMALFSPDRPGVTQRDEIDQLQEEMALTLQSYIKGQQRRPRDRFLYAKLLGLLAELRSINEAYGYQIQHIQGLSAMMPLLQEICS

| SMILES | Potency [1] | Potency [2] | Potency [3] | Potency [4] | Potency [5] | Potency [6] | Potency [7] | outcome [8] | Potency [9] | Potency [10] | Potency [11] | Potency [12] | Potency [13] | Potency [14] | Potency [15] | Potency [16] | Potency [17] | Potency [18] | activity change, positive = activation [18] | Potency [19] |
| --- | --- | --- | --- | --- | --- | --- | --- | --- | --- | --- | --- | --- | --- | --- | --- | --- | --- | --- | --- | --- |
| CCCCN(CCCC)N=O | inactive | inactive | inactive | inactive | inactive | inactive | inactive | inactive | inactive | inactive | inactive | inactive |  |  |  |  |  |  |  |  |
| Nc1ccc(-c2ccc(N)c(N)c2)cc1N | 48.4 µM (active) | 35.5 µM (active) | inactive |  | inactive | inactive |  | inactive | inactive | inactive |  | inactive |  |  |  |  |  |  |  |  |
| C[C@]12CCC(=O)C[C@@H]1CC[C@@H]1[C@@H]2CC[C@]2(C)[C@@H](O)CC[C@@H]12 | 48 µM (active) and inactive |  | inactive | inactive |  | inactive |  |  | 79.1 µM (active) | inactive | 21.6 µM (active) | inactive | inactive |  |  |  |  |  |  |  |
| Nc1ccc(Cl)cc1N | inactive | 13.1 µM (active) and 7.1 µM (active) | 6.86 µM (active) | inactive | inactive |  | inactive | inactive | inactive | inactive |  | 40 µM (active) |  | 0.217 µM (active) | inactive | 8.98 µM (active) and 386 nM (active) | inactive | 8.31 µM [activator] (active) | 19.2% (active) |  |
| c1cc(OCC2CO2)ccc1Cc1ccc(OCC2CO2)cc1 (stereo unspecified) |  | inactive | inactive | inactive | inactive |  | inactive |  | inactive | inactive |  | inactive | inactive | inactive |  |  |  |  |  | inactive |
| O=P(Oc1ccccc1)(Oc1ccccc1)Oc1ccccc1 |  | inactive | inactive | inactive | 12.1 µM (active) and 9.69 µM (active) | inactive | inactive | inactive | 89.3 µM (active) and inactive | inactive | inactive | inactive | inactive | inactive | 13.6 µM (active) | inactive |  |  | -19.4% (inactive) and -25.7% (inactive) | 21.6 µM (active) and 19.3 µM (active) |
| CCc1cccc(CC)c1N(COC)C(=O)CCl |  | inactive | inactive | inactive | inactive | 47.4 µM (active) |  | inactive | inactive | inactive | inactive | inactive | inactive | inactive |  |  |  |  |  | 18.7 µM (active) and 19.3 µM (active) |
| S=C1NCCN1 | inactive |  | inactive | inactive | 1.69 µM (active) and inactive | inactive | inactive | inactive | inactive | inactive | inactive | inactive | inactive |  |  |  |  |  |  |  |
| COc1ccc(C(CN(C)C)C2(O)CCCCC2)cc1 (stereo unspecified) | inactive | inactive | inactive | inactive | inactive | inactive | inactive | inactive | inactive | inactive | inactive | inactive |  |  |  |  |  |  |  |  |
| Cc1cc(C)cc(C)c1 | inactive | inactive | inactive | inactive | inactive | inactive | inactive | inactive | inactive | inactive | inactive | inactive |  |  |  |  |  |  |  |  |
| CN(C)c1ccc(C(=O)c2ccc(N(C)C)cc2)cc1 | inactive and 9.69 µM (active) | 35.2 µM (active) and 10 µM (active) | inactive | inactive |  | inactive | inactive | inactive |  | inactive |  | inactive |  | inactive |  |  |  |  |  | 1.93 µM (active) |
| N[C@@H](Cc1ccc(N(CCCl)CCCl)cc1)C(=O)O | inactive |  | inactive | inactive | inactive | 23.5 µM (active) and 23.9 µM (active) | 38.4 µM (active) and 43.8 µM (active) |  | inactive | inactive |  | inactive | inactive |  |  |  |  |  |  |  |
| C#C[C@]1(O)CC[C@H]2[C@@H]3CCC4=CC(=O)CC[C@]4(C)[C@H]3CC[C@@]21C | inactive | inactive | inactive | inactive | inactive | inactive | inactive |  | inactive | inactive | inactive | inactive |  | inactive |  |  |  |  |  | inactive |
| CCOCN(C(=O)CCl)c1c(C)cccc1CC |  | inactive | inactive | inactive | 8.15 µM (active) and inactive | 51.9 µM (active) |  | inactive | inactive | inactive | inactive | inactive | inactive | inactive | 36.4 µM (active) and 13.7 µM (active) | inactive | 23 µM (active) and 27.3 µM (active) |  | -61% (inactive) and -71.1% (inactive) | 18.3 µM (active) and 15.4 µM (active) |
| NNC(=S)NN |  | inactive | inactive |  | inactive |  | inactive |  | inactive | inactive |  | inactive | inactive |  | 62.8 µM (active) and 61.1 µM (active) | inactive | 62.8 µM (active) |  | -65.9% (inactive) and -38.7% (inactive) |  |
